Assay outcomes as filed in PubChem BioAssay.
Shown are actives, neighbours in structure and some others; about 13% of the full set was active somewhere.
CHX counter – affects cycloheximide protein synthesis inhibition readout, counter-screen. cell reporter, cycloheximide protein synthesis inhibition counterscreen. max response, %. 12% of 300,000 active; in the data active means max response mostly above about 13%, no sharp cut-off; inactive means mostly below about 14%; further: read at 38.3 µM for the half of the compounds with a filed dose
HCV inh – HCV inhibition. Huh7.5.1 HCVcc-Cre infection, luciferase reporter, 44 h. Potency, µM (top dose mostly 41.8 µM), hits mostly inhibitors. 3.4% of 340,000 active. AID 651820; active means well fitted inhibition curve with a large enough effect; inconclusive means small, poorly fitted or top-dose-only effect, or another doubt; inactive means no such curve, though single readings can be large or run the other way
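Antiviral activity was scored by luciferase reporter output from cells infected with HCVcc-Cre (~0.5 moi) in presence of compound, 44 h infection period, cells seeded 1,000/well 4 h prior.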
MARV entry inh – inhibitors of Marburg virus binding or cell entry. AID 540276. Marburg virus pseudotyped entry inhibition, cell reporter. Potency, µM (doses to about 37.8 µM), most hits filed as inhibitors. 1.8% of 300,000 active; calls by dose curve; tested in HEK293 cells
LASV entry inh – blocks Lassa virus binding to or entry into cells | Lassa virus pseudotype entry inhibition, cell reporter | Potency, µM (titrated, usually from 37.9 µM), actives largely listed as inhibitors | 1.2% of 300,000 active; calls by dose curve; tested in HEK293 cells; further: nearly all actives have a fitted effect of over 50% in size
FMDV antiviral – blocks foot and mouth disease virus; AID 1159524; 1.2% of 410,000 active; FMDV antiviral cell-based qHTS; Potency, µM (top dose mostly 57.9 µM), usual class: inhibitors; calls by dose curve; tested in HEK293T cells; further: read-out not given here; nearly all actives have a fitted effect of over 45% in size
Shiga toxin inh – Shiga toxin inhibition | Vero cells, Shiga toxin protein synthesis inhibition reporter | inhibition, % at 38.7 µM | 9.2% of 290,000 active | AID 2315; in the data active means inhibition mostly above about 28%, no sharp cut-off; inactive means mostly below about 43%
Large screens that a line does not name were inactive; ! = not confirmed by another sample.

CCOC(=O)c1nn(-c2ccc(OC)cc2)c(=O)c2c(N)scc12	LASV entry inh inconclusive
CCc1cccc(C)c1NC(=O)CN1C(=O)C2(SCC(=O)N2c2cc(C)cc(C)c2)c2ccccc21 (configuration not stated)	LASV entry inh inconclusive (no result: CHX counter, HCV inh, MARV entry inh, Shiga toxin inh)
Cc1ccc(C(=O)NC2CCCCCC2)o1	CHX counter 20.5, Shiga toxin inh 39.8
Cc1cc(C)nc(CCNC(=O)c2cc(COc3ccc(F)cc3F)on2)n1	none
CCCc1nn(C)c(C(=O)Nc2cccc(Cl)c2)c1Cl	CHX counter 50, HCV inh inconclusive, Shiga toxin inh 66
COc1cc(C(=O)OCc2cccc(S(=O)(=O)N3CCOCC3)c2)ccc1OCC(C)C	HCV inh 10µM (no result: CHX counter, MARV entry inh, LASV entry inh, Shiga toxin inh)
Cc1ccc(-c2nc3ccccc3o2)cc1NC(=S)NC(=O)c1cc2ccccc2o1	CHX counter 45.0, LASV entry inh inconclusive, Shiga toxin inh 84.7
CN(C)S(=O)(=O)c1cccc(C(=O)OCC(=O)Nc2sccc2C(N)=O)c1	HCV inh inconclusive, MARV entry inh inconclusive, FMDV antiviral 14.1µM
Cc1cc(-c2nnco2)c(C)n1-c1ccccc1	CHX counter 37.1, MARV entry inh inconclusive
CC(C)c1ccc(S(=O)(=O)N2CCN(C(=O)n3ccnc3)CC2)cc1	none (no result: CHX counter, MARV entry inh, LASV entry inh, Shiga toxin inh)
Cc1nc(N)nc(N)c1-c1ccc([N+](=O)[O-])cc1	MARV entry inh inconclusive, LASV entry inh inconclusive (no result: CHX counter, Shiga toxin inh)
CCN(CC)C(C(=O)Nc1ccc(C(C)C)cc1)c1ccc2c(c1)OCO2 (configuration not stated)	HCV inh inconclusive, MARV entry inh inconclusive, LASV entry inh inconclusive
COc1cnc(-c2ccccn2)nc1Oc1ccccc1	MARV entry inh inconclusive
COCCN1C(=O)NC(c2cccc(F)c2)C(C(=O)OC)=C1C (configuration not stated)	none (no result: CHX counter, HCV inh, LASV entry inh, FMDV antiviral, Shiga toxin inh)
c1ccc(N2CCN(c3nc(-c4ccccn4)nc4ccccc34)CC2)cc1	HCV inh 3.16µM, MARV entry inh inconclusive, LASV entry inh inconclusive, FMDV antiviral inconclusive
O=C(NP(=O)(N1CCOCC1)N1CCOCC1)C1=C(N2CCOCC2)/C(=C\c2ccccc2)CC1	none
CC(C)CC(OC(=O)c1ccco1)C(=O)NC1CCCCC1 (configuration not stated)	CHX counter 16.6, LASV entry inh inconclusive
Cc1cccc(N2CCN(C(=O)CN3C(=O)NC(C)(C4CC4)C3=O)CC2)c1C (configuration not stated)	none (no result: CHX counter, Shiga toxin inh)
COc1ccccc1CNC(=O)c1cccc(NC(=O)c2ccccc2)c1	HCV inh 14µM (no result: MARV entry inh, LASV entry inh)
C/C(=N\NC(=O)CNC(=O)c1ccc2c(c1)OCO2)c1ccco1	none
COc1ccc(-c2nn(-c3ccccc3)cc2/C=N/NC(=S)NC(C)C)cc1OC	HCV inh inconclusive, MARV entry inh inconclusive
O=C(CNC(=O)c1ccco1)NC1CCCCCC1	MARV entry inh inconclusive, LASV entry inh inconclusive (no result: CHX counter, Shiga toxin inh)
COc1ccc(CC(=O)Nc2ccc(C(=O)Nc3ccccc3C(=O)O)cc2)cc1OC	CHX counter 23
COc1cc(/C=C(/C(=O)c2cccs2)c2nc3ccccc3[nH]2)ccc1O	CHX counter 66, HCV inh inconclusive, MARV entry inh 4.1µM, LASV entry inh inconclusive, FMDV antiviral 25µM, Shiga toxin inh 111
O=C(N/N=C/c1cccc(F)c1)NC1CCCCC1	CHX counter 19, HCV inh inconclusive (no result: LASV entry inh)
N#CC1=C2C=CC=CN2CC1=O	CHX counter 30, Shiga toxin inh 111
COc1ccc(S(=O)(=O)N2CCN(C(=O)CC(C)C)CC2)cc1	none
O=C1CC(N2CCN(S(=O)(=O)c3ccccc3)CC2)C(=O)N1c1ccccc1 (configuration not stated)	none (no result: MARV entry inh, LASV entry inh)
O=C(Nc1cccc(Br)c1)c1ccn[nH]1	CHX counter 45, Shiga toxin inh 35
CC(C)(C)N=C1NN=C(c2cc3ccccc3o2)CS1	CHX counter 30, HCV inh inconclusive, MARV entry inh inconclusive, LASV entry inh inconclusive, Shiga toxin inh 86
c1ccc(-c2ccc3[nH]ccc3c2)cc1	none (no result: CHX counter, MARV entry inh, LASV entry inh, Shiga toxin inh)
COc1cc(NC(=O)C2CCCCC2)c2ncccc2c1	HCV inh 10µM
Cc1ccc2cc(CN(Cc3ccco3)S(=O)(=O)c3c(C)ccc4nsnc34)c(=O)[nH]c2c1	HCV inh inconclusive, MARV entry inh inconclusive, LASV entry inh inconclusive
Cc1nc2ccccc2nc(C)c1=NO	CHX counter 51, Shiga toxin inh 114
COc1ccc(-c2nn(-c3ccccc3)cc2/C=N/Nc2cccc(C(=O)O)c2)cc1	CHX counter 56, Shiga toxin inh 108
Cc1cc(Cl)ccc1NC(=S)NCC(C)C	MARV entry inh inconclusive
CC(CN1CCCCC1)OC(=O)c1cccc(F)c1 (configuration not stated)	CHX counter 18.0, HCV inh inconclusive, MARV entry inh inconclusive, LASV entry inh inconclusive, Shiga toxin inh 28.2
Fc1ccccc1CCNCc1cccc(Cl)c1Cl	CHX counter 18 (no result: FMDV antiviral)
C[C@@H]1CC[C@H]2C(=O)N(Cc3cccc([N+](=O)[O-])c3)C[C@@H](O)CN2[C@@H]1c1cccc(Br)c1	MARV entry inh inconclusive (no result: CHX counter, HCV inh, FMDV antiviral, Shiga toxin inh)
Cc1cn([C@H]2C=C[C@@H](CO)O2)c(=O)[nH]c1=O	CHX counter 51.9!, MARV entry inh inconclusive, Shiga toxin inh 161.8!
CCOC(=O)c1cn2nc(Oc3cccc(C(F)(F)F)c3)ccc2n1	none
O=C(O)c1c(-c2ccccc2)nnc2ccccc12	none (no result: MARV entry inh, LASV entry inh)
Cc1c(Cl)cccc1NC(=O)NCc1ccc(F)cc1	none (no result: MARV entry inh, LASV entry inh)
COc1ccc(C2=NN(C)C(=NCc3ccccc3)SC2)cc1	HCV inh 7.9µM, Shiga toxin inh 38
O=C(O)CSc1c(Cl)c(=O)oc2ccc(Cl)cc12	none (no result: CHX counter, HCV inh, MARV entry inh, LASV entry inh, Shiga toxin inh)
O=C(CSCc1ccccc1Cl)N1CCN(c2ccccn2)CC1	CHX counter 58.8, Shiga toxin inh 119.4
Cc1cc(C(=O)Oc2ccccc2C(=O)O)c(C)o1	none
O=[N+]([O-])c1ccc(/C=N/NC(=S)Nc2ccccc2F)o1	CHX counter 34, LASV entry inh inconclusive
COc1cccc(CN(C)C(=O)c2ccc(NS(=O)(=O)c3ccc4[nH]c(=O)[nH]c4c3)cc2)c1OC	none (no result: HCV inh)
COc1ccc(NC(=O)c2c(NC(=O)c3cccc(C)c3)sc3c2CCCC3)cc1	FMDV antiviral inconclusive (no result: CHX counter, HCV inh, Shiga toxin inh)
COc1ccccc1NC(=O)NC1(C(=O)N2CCCCCC2)CCCCC1	none
